Sampled rows, rich in hits. Any-hit rate of the full collection: about 2.2%.
Exocytosis inh: blocks lytic granule exocytosis. TALL-104 LAMP-1 surface exposure, flow cytometry; cells stimulated with thapsigargin and PMA. inhibition, % at 10 µM. 0.66% of 360,000 active;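 active means inhibition above about 55%, limit read from the data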
m5-HT2A agonist: agonists of mouse serotonin 5-HT2A receptor (HTR2A); P35363; CHO-K1 mHTR2A beta-arrestin complementation, luminescence; percent of 30 µM serotonin response; activation, % at 7.6 µM; 0.66% of 360,000 active;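 active means activation above a run cutoff, the mean activation of all tested compounds plus 3 SD, cut at about 14% in these data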;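 further: 0% = plate median of compound wells and 100% = 30 µM serotonin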
VLA-4 inh: inhibition in a human VLA-4 binding assay; AID 2557; VLA-4 expressing cells, ligand binding flow cytometry; P13612; inhibition, % (about 7 µM as worked out from the volumes in the protocol); 0.2% of 330,000 active; in the data active means inhibition above about 50%
Target sequence (P13612 whole entry, looked up): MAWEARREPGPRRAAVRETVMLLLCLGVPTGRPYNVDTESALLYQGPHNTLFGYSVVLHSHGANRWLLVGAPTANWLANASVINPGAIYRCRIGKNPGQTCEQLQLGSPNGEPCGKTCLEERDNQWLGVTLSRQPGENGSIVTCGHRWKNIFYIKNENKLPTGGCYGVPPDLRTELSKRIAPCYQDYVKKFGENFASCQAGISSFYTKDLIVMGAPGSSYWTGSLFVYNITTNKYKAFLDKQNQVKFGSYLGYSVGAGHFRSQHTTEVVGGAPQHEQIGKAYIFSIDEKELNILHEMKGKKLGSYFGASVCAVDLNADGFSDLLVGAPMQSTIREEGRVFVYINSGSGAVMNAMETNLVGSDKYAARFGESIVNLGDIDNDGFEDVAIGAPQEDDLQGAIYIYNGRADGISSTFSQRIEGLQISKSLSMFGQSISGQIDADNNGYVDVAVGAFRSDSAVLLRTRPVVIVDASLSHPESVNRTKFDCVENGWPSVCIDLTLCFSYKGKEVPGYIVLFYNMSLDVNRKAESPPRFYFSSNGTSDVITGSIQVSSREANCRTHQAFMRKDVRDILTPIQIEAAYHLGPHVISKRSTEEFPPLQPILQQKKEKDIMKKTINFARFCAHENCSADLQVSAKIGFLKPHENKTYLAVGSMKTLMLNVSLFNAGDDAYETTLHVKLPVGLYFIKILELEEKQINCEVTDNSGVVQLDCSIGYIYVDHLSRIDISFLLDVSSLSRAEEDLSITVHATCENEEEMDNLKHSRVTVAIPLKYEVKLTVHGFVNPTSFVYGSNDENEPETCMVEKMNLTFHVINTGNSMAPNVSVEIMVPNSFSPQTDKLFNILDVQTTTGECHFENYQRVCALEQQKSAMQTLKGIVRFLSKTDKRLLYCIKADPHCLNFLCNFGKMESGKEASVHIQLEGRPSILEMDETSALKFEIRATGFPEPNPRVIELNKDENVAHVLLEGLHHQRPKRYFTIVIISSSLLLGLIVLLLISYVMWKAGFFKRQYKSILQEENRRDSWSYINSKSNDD
MEX-5 binding: C. elegans MEX-5 TCR-2 RNA binding activity; MEX-5/FITC-TCR2 RNA binding, fluorescence polarization; active compounds read low; activity score (negative = inhibition of binding), % at 10 µM; Q9XUB2; 0.38% of 300,000 active; AID 1832;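 active means inhibition past about -25% in most replicates, and total fluorescence under double the plate's negative control median, limit read from the data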;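 further: 0% = DMSO and -100% = 5 µM competing unlabeled TCR2 RNA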
V-ATPase pH: yeast V-ATPase proton transport regulation by pHLuorin | 0.37% of 350,000 active | response, % at 10 µM | S. cerevisiae, pHLuorin cytosolic pH fluorescence; in the data active means response mostly above about 7.3%, no sharp cut-off; inactive means mostly below about 5.4%; further: actives read high
JMJD2C inh: blocks human GASC-1 demethylase activity; GST-JMJD2C(1-420) H3K9me3 demethylation, DELFIA europium; inhibition, % at 2.35 µM; 0.069% of 330,000 active;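 active means more than half of a compound's replicate wells show inhibition beyond 50%, single wells judged on their own value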;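 further: signal counts dimethyl H3K9 product captured on neutravidin plate; 0% = median of DMSO wells and 100% = 0.3 times that DMSO median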
OPRM1 ag: OPRM1 agonism in mouse HTR2A counterscreen. shares compounds with m5-HT2A agonist. U2OS OPRM1 beta-arrestin PathHunter, luminescence; DMSO 0%, DAMGO 9.3 µM 100%. activation, % at 9.3 µM. 5.3% of 2,300 active;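 active means mean activation above the mean of DMSO-only wells plus 3 SD, cut at about 0.5% in these data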
m5-HT2A ag conf: confirmation of mouse HTR2A serotonin receptor agonists; AID 624381; CHO-K1 PathHunter beta-arrestin recruitment, luminescence; DMSO 0%, 30 µM serotonin 100%; 19% of 2,300 active; shares compounds with m5-HT2A agonist; activation, % at 7.6 µM;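 active means mean activation across triplicates above the hit threshold derived in the original primary screen, cut at about 15% in these data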
Active calls of the source: *; i = inactive; . = no result given.

SMILES | Exocytosis inh | m5-HT2A agonist | VLA-4 inh | MEX-5 binding | V-ATPase pH | JMJD2C inh | OPRM1 ag | m5-HT2A ag conf
CCCCNc1c(-c2cc3ccccc3o2)nc2nc(C)cc(C)n12 | -1 | 18* | . | . | . | . | 0.8* | 5
CC(NC(=O)c1nn(C)c(=O)c2ccccc12)c1ccc(F)cc1 (stereo not given) | -3 | 15* | 3 | 1 | -2 | 4 | 0 | -3
CCN(CC)c1ccc(/C=C(\C#N)c2ccccn2)cc1 | -1 | -5 | 32 | -6 | -4 | 0 | . | .
OC(CN1CCNCC1)Cn1c2ccccc2c2ccccc21 (stereo not given) | 15 | 18* | 7 | -2 | 7 | -6 | -1 | 6
COc1ccc(S(=O)(=O)N2CCCCCC2)cc1C(=O)OCc1cccc(OC)c1OC | 0 | -2 | 2 | 1 | 0 | -5 | . | .
Cc1cc2oc(=O)cc(CN3CCN(c4ccc(Cl)c(Cl)c4)CC3)c2cc1Cl | 4 | 17* | . | . | . | . | 0 | 2
Cc1cc(C)nc(SCC(=O)Nc2ccc(S(=O)(=O)Nc3ncccn3)cc2)n1 | -1 | 19* | 13 | -1 | 0 | -2 | -1 | -4
COc1ccccc1N1CCN(CC(O)COc2ccc(C)cc2C)CC1 (stereo not given) | -2 | -6 | -1 | 3 | 2 | -17 | . | .
O=C(CCc1n[nH]c(=O)[nH]c1=O)N1CCCCC1 | 2 | 16* | -1 | -3 | 0 | -8 | 0 | -1
NC(=O)c1cc(S(=O)(=O)N2CCN(c3cccc(Cl)c3)CC2)cs1 | 2 | 15* | 1 | -2 | 0 | 3 | 0 | -4
CCn1c(SCC(=O)NC2CCCCC2)nnc1-c1ccco1 | 4 | -2 | 4 | 1 | -2 | -8 | . | .
NC(=O)Cc1nc(-c2ccccc2)cs1 | -2 | 3 | 4 | 2 | 1 | -2 | . | .
COC(=O)C(C)Sc1nnc(Cc2cc(=O)[nH]c(=O)[nH]2)n1-c1cc(C)ccc1C (stereo not given) | -4 | 31* | -14 | 1 | -1 | -7 | 0 | -3
CCCCN1C(=O)C(=O)NC[C@H]1Cc1cccc2ccccc12 | -7 | 3 | . | . | . | . | . | .
CCCc1ccc(C(=O)CN2C(=O)C(=O)N(C3CCCC3)C2=O)cc1 | -3 | 18* | 21 | . | 4 | -1 | 1.3* | 3
CCNc1nc(OC)nc(Oc2ccc(=O)n(-c3ccccc3)n2)n1 | 0 | 18* | 0 | 0 | 3 | 2 | -1 | -3
CC1=C(C(=O)N(C)C)CC(CC(=O)NC2CCCCC2)C(=O)N1CCCN1CCCC1=O (stereo not given) | 5 | 16* | . | . | 0 | . | -1 | -4
OCCC1CN(Cc2cccc(F)c2F)CCN1CCc1ccccc1 (stereo not given) | 11 | -6 | -7 | 1 | 0 | i | . | .
CCC(C)NC(=O)c1ccc(CNS(=O)(=O)c2ccc3c(c2)C(C)(C)C(=O)N3C)cc1 (stereo not given) | 2 | -2 | -3 | 3 | 6 | -7 | . | .
Cc1ccc(C(C)C)c(OCC(O)CNC2CCCC2)c1 (stereo not given) | 6 | -7 | -2 | 1 | 0 | -8 | . | .
CCOc1ccccc1N1CCN(C(=S)Nc2ccc(S(=O)(=O)Nc3ncccn3)cc2)CC1 | 1 | -2 | 12 | 1 | 0 | 5 | . | .
O=C(COC(=O)CCC(=O)c1cccs1)Nc1ccccc1[N+](=O)[O-] | -5 | 1 | 0 | 2 | 6 | 0 | . | .
Cc1cccc(N2C(=O)CN(Cc3sccc3C)C2=S)c1 | -2 | 2 | -2 | 1 | -2 | 0 | . | .
CCOC(=O)C1=CCC(c2ccccc2)N(S(=O)(=O)c2ccc(C)cc2)[C@H]1CC (stereo not given in full) | 10 | -9 | . | . | . | . | . | .
CCCNC(=O)c1cc(C2CCCCN2C(=O)c2ccc3ccccc3c2)on1 (stereo not given) | 2 | 0 | . | . | . | . | . | .
SMILES | Exocytosis inh | m5-HT2A agonist | VLA-4 inh | MEX-5 binding | V-ATPase pH | JMJD2C inh | OPRM1 ag | m5-HT2A ag conf
COc1ccccc1CNC(=O)COC(=O)c1ccc2c(=O)n3c(nc2c1)CCCCC3 | -2 | 18* | 32 | . | -1 | 8 | -1 | 0
Cc1ccc2c(CN3CCN(c4ccc(Cl)c(Cl)c4)CC3)cc(=O)oc2c1 | 0 | 18* | . | . | . | . | 0 | -4
O=[N+]([O-])c1cc(-c2nnc(Nc3ccc(O)cc3)c3ccccc23)ccc1N1CCOCC1 | 3 | 31* | -2 | 0 | 3 | 2 | 0 | 21*
Cc1ccn(CCNC(=O)C2CCC(=O)N(CCc3ccc(Cl)cc3)C2)n1 (stereo not given) | 0 | 24* | 11 | 2 | -1 | 7 | 0 | -3
CCOc1ccc(N2C(=O)CC(N(CCc3ccc(OC)cc3)C(=O)/C=C/C(=O)O)C2=O)cc1 (stereo not given) | 0 | 17* | 8 | -1 | 1 | -8 | -1 | -4
CCCn1nc(C(=O)Nc2nc(-c3ccccn3)cs2)c2ccccc2c1=O | 0 | 23* | 34 | . | 4 | 8 | 0 | -5
Cn1c(CSCc2ccccc2Cl)n[nH]c1=S | 2 | 6 | 5 | -1 | 1 | 4 | . | .
Cc1[nH]n(-c2ccccc2)c(=O)c1N=Nc1ccccc1C(=O)O | 21 | 18* | 3 | -3 | 1 | -2 | 0 | 11
O=C(NCCc1ccc(C(F)(F)F)cc1)c1ccc(Cl)nc1 | 2 | -6 | 7 | 2 | 0 | -1 | . | .
Cc1cc(C)c2nc(NNC(=O)c3ccc(S(=O)(=O)N4CCCC(C)C4)cc3)sc2c1 (stereo not given) | 1 | 13 | -6 | 0 | 1 | 2 | . | .
COc1cc(OC)cc(-c2c(-c3ccc(F)cc3)c3cc(-c4ccc5[nH]ccc5c4)ccc3n2C)c1 | -10 | 15* | 30 | . | -10 | 9 | -1 | -4
COc1cc2ccccc2cc1C(=O)N1CC(C)CC(C)C1 (stereo not given) | -1 | -6 | 1 | 1 | -2 | 1 | . | .
O=C(Nc1ccccc1F)C1CCCN(S(=O)(=O)c2ccccc2)C1 (stereo not given) | 3 | 1 | -5 | 5 | 2 | 4 | . | .
CC(C)C(=O)N1CCCCCCN1C(=O)C(C)C | 8 | -2 | . | . | 2 | . | . | .
COc1ccc(-c2nc(CS(=O)CC(=O)NCCCN3CCOCC3)c(C)o2)cc1OC (stereo not given) | 0 | 17* | -5 | -1 | 1 | 3 | 0 | 0
COc1ccc(OC)c(NC(=S)N(CCc2c(C)[nH]c3ccc(C)cc23)Cc2cccs2)c1 | -2 | 20* | -8 | 4 | 1 | 18 | -1 | 4
CCn1c(SCC(=O)N(C)C2CCS(=O)(=O)C2)nnc1-c1ccccc1 (stereo not given) | 2 | -3 | 2 | -1 | -2 | 12 | . | .
CC(=O)Oc1ccc2oc(-c3ccccc3)c(C(N)=O)c2c1 | . | . | -2 | 0 | . | 0 | . | .
Cc1ccc(S(=O)(=O)Nc2cc3c4c(c2)CCC(=O)N4CCC3)cc1 | 8 | 2 | 4 | -7 | -8 | -5 | . | .
CCCCCC(=O)Nc1cccc(C2=NOC3(C2)C[C@H](C(N)=O)N(C(=O)COc2ccc(Cl)cc2)C3)c1 (stereo not given in full) | -11 | 22* | 7 | 1 | -3 | -20 | 0 | 7
